Each structure is given as a SMILES string. Values without a mark were called inactive. Inconclusive results are not listed. Calls of active or inactive are those of the source. Unless noted, calls come from the whole dose curve; as a rule, active = well fitted curve in the direction sought with a large enough effect in the repeat runs; inconclusive = weak or mixed curves; inactive = no such curve, though single readings can be large; an effect the other way counts as inactive or inconclusive.

Consider seven molecules from PubChem BioAssay (Tox21).

The target of assay [1] is Luciferin 4-monooxygenase (Photinus pyralis) (UniProt P08659). As to the kind of experiment: qHTS assay to identify small molecule inhibitors of firefly luciferase (AID 1224835). Note: nearly all actives have a fitted effect of over 25% in size. The method in brief:
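Inhibition of purified Photinus luciferase is measured by luminescence. Substrate levels (D-luciferin, ATP) sit at their KM values. Each compound is tested in a concentration series.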
For orientation: Quantitative high-throughput screening tests each substance at several concentrations.

Assay [2] can be described thus: qHTS assay to identify small molecule agonists of the constitutive androstane receptor (CAR) signaling pathway - cell viability counter screen (AID 1224836). Note: nearly all actives have a fitted effect of over 45% in size. In a few lines: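 23 h treatment, 37 C, 5% CO2. Cell line: HepG2 stably expressing hCAR with a CYP2B6-2.2kb construct. Co-treatment: PK11195, 0.75 uM final. Read-out: CellTiter-Fluor fluorescence intensity.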

Assay [3] is described as follows: qHTS assay to identify small molecule antagonists of the constitutive androstane receptor (CAR) signaling pathway - cell viability counter screen (AID 1224837). Note: nearly all actives have a fitted effect of over 45% in size. The method in brief:
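Counter screen run in HepG2-CYP2B6-hCAR cells: 4 hr settle, compound titration (15 concentrations) with 50 nM CITCO, 23 hr at 37 C/5% CO2, CellTiter-Fluor fluorescence.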

Assay [4] has as its target Nuclear receptor subfamily 1 group I member 3 (Homo sapiens) (UniProt Q14994). The assay is described as follows: qHTS assay to identify small molecule antagonists of the constitutive androstane receptor (CAR) signaling pathway (AID 1224838).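 Note: HepG2 cells stably expressing hCAR with CYP2B6 luciferase reporter stimulated by CITCO; nearly all actives have a fitted effect of over 40% in size.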 In a few lines: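 Cell line: HepG2 double-stable for hCAR and CYP2B6-2.2kb reporter. Agonist: CITCO, 50 nM final. Compounds: 15 concentrations, 24 h, 37 C. Detection: ONE-Glo luminescence.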

Assay [5] is described as follows: qHTS assay to identify small molecule antagonists of the estrogen related receptor signaling pathway with the pleiotropic PPARgamma coactivator (PGC) from Tox21 10K library - cell viability counter screen (AID 1224840; active = well fitted cell-killing curve with a large enough effect in the repeat runs, not every such curve was filed as active; note: nearly all actives have a fitted effect of over 40% in size). In a few lines: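 Following seeding of 2,000 PGC/ERR cells/well and 6 hours' incubation, test compounds were delivered in DMSO. The plates then sat 17.5 hours at 37 C before a fluorogenic live-cell protease reagent (CellTiter-Fluor) was read after 30 min.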

A short description of assay [6]: qHTS assay to identify small molecule antagonists of the estrogen related receptor signaling pathway with the pleiotropic PPARgamma coactivator (PGC) from Tox21 10K library (AID 1224841; call rule not given here; note: actives are mostly falling curves and most rising ones were filed inactive; nearly all actives have a fitted effect of over 50% in size). The method in brief: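 qHTS antagonist format: PGC/ERR cells, 2k/well, compound in DMSO by pin transfer after 6 h attachment, 18 h treatment at 37 C, One-Glo luminescence read at 30 min.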

The nature of assay [7]: qHTS assay to identify small molecule agonists of the estrogen related receptor signaling pathway with the pleiotropic PPARgamma coactivator (PGC) from Tox21 10K library (AID 1224842). Note: nearly all actives have a fitted effect of over 15% in size. In a few lines: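 Luminescence from One-Glo (30 min, room temperature) measured after PGC/ERR cells had 18 h at 37 C with pinned compound (23 nL in DMSO). Cells had been seeded at 2,000 per well and pre-incubated 6 h.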

For assay [8], the target named is Thyrotropin receptor (Homo sapiens) (UniProt P16473). As to the kind of experiment: qHTS assay to identify small molecule agonists of the thyroid stimulating hormone receptor (TSHR) signaling pathway (AID 1224843; calls by dose curve; note: nearly all actives have a fitted effect of over 45% in size). In a few lines: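 HEK293 cells stably bearing the thyrotropin receptor were plated at 800 cells/well and challenged with compound (30 min, RT). Accumulated cAMP was quantified via cAMP-d2 competing for cryptate-tagged antibody.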

Assay [9] is described as follows: qHTS assay to identify small molecule agonists of the hypoxia (HIF-1) signaling pathway - cell viability counter screen (AID 1224844; calls by dose curve; note: nearly all actives have a fitted effect of over 50% in size). In a few lines:
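Cells (HRE-bla ME-180, 2,000 per well) sat 5 hrs at 37C, got compound for 17 hrs, were read for CCF4-AM FRET, and were finally lysed with CellTiter-Glo for a 30 min room-temperature luminescence read.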

Assay [10] in a line: qHTS assay to identify small molecule agonists of H2AX (AID 1224845; active = well fitted activation curve with a large enough effect in the signal ratio in the repeat runs, not every such curve was filed as active; the % refers to the signal ratio). In a few lines: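 Phospho-H2AX Ser139 measured by HTRF (ex 320 nm; em 665 and 620 nm) after 24 hr antibody incubation. Compounds, 15 concentrations, 0.76% DMSO, were applied to CHO-K1 cells for 3hr at 37C before lysis.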
Assay [11] can be described thus: qHTS assay to identify small molecule agonists of the hypoxia (HIF-1) signaling pathway (AID 1224846; active = well fitted activation curve with a large enough effect in the signal ratio in the repeat runs, not every such curve was filed as active; the % refers to the signal ratio). In a few lines: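 A low-serum medium (0.5% dialyzed FBS) holding 2,000 HRE-bla ME-180 cells per well is preincubated for 5 hrs, dosed with compounds by pintool, and kept a further 17 hrs at 37C, 5% CO2 before CCF4-AM FRET detection of beta-lactamase.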
A short description of assay [12]: qHTS assay to identify small molecule agonists of H2AX - cell viability counter screen (AID 1224847; calls by dose curve; note: top concentration of the series differs between compounds; nearly all actives have a fitted effect of over 30% in size). In a few lines:
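Compounds tested at 15 concentrations were incubated 3 hr at 37C with wild-type CHO-K1 cells; cellular ATP-based luminescence (CellTiter-Glo) indicated viability.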

Assay [13] can be described thus: qHTS assay to identify small molecule agonists of the estrogen related receptor (ERR) signaling pathway from Tox21 library (AID 1224849; calls by dose curve; note: nearly all actives have a fitted effect of over 15% in size). The settings on record: ERR reporter cell line, ONE-Glo luciferase, 18 h; at 92.4 µM (top of the series) unless noted. The method in brief: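 Screening used an NTP-provided ERR luciferase cell line. Compounds in DMSO were added 6 h after seeding and left 18 h at 37 C before a 30 min ONE-Glo step and luminescence reading.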

Assay [14] is described as follows: qHTS RealTime-Glo MT Cell Viability Assay in HepG2 cells - 24 hour (AID 1224867). Note: nearly all actives have a fitted effect of over 50% in size. In a few lines:
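Cells + NanoLuc/prosubstrate dispensed (600 cells/well) → 5 h at 37 C/5% CO2 → compounds in DMSO transferred → 40 h incubation at 37 C, luminescence read at 0, 8, 16, 24, 32, 40 h.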

Assay [15] can be described thus: qHTS RealTime-Glo MT Cell Viability Assay in HEK293 cells - 32 hour (AID 1224868). Note: top concentration of the series differs between compounds; nearly all actives have a fitted effect of over 50% in size. The method in brief: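 Tox21 10K qHTS, HEK293, 600 cells/well, RealTime-Glo reagent co-dispensed with cells; 5 h preincubation, compound by pintool, 37 C, luminescence at 0–40 h.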
Assay [16] is described as follows: A CellTox Green Cytotoxicity Assay to monitor cytotoxicity in HEK293 cells - 0 hour (AID 1224869). Note: nearly all actives have a fitted effect of over 50% in size. In a few lines:
(§1)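 Fluorescence intensity, read at 0, 8, 16, 24, 32 and 40 h of compound treatment, reflected dye binding to DNA of dead HEK293 cells; compounds (23 nL, DMSO) were added 5 h after plating cells with reagent.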

A short description of assay [17]: qHTS RealTime-Glo MT Cell Viability Assay in HepG2 cells - 40 hour (AID 1224870). Note: nearly all actives have a fitted effect of over 50% in size. The method in brief: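 Real-time viability: cells seeded at 600 per well together with NanoLuc and cell-permeant prosubstrate, compounds added after 5 h incubation. Luminescence tracked at 0, 8, 16, 24, 32 and 40 h of exposure.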
Assay [18] in a line: A CellTox Green Cytotoxicity Assay to monitor cytotoxicity in HEK293 cells - 40 hour (AID 1224871). Note: nearly all actives have a fitted effect of over 45% in size. The method in brief:
as §1

The nature of assay [19]: qHTS assay to identify small molecule antagonists of the estrogen related receptor (ERR) signaling pathway from Tox21 library (AID 1224848). Note: nearly all actives have a fitted effect of over 50% in size. In a few lines:
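Reading was by luminescence 30 min after ONE-Glo addition. Before that, ERR cells at 2,000 per well had rested 6 h at 37 C/5% CO2 and then received pin-tooled compounds in DMSO for 18 h at 37 C.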

The target of assay [20] is Nuclear receptor subfamily 1 group I member 3 (Homo sapiens) (UniProt Q14994). The assay is described as follows: qHTS assay to identify small molecule agonists of the constitutive androstane receptor (CAR) signaling pathway (AID 1224839).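 Note: HepG2 cells stably carrying human CAR and a CYP2B6 luciferase reporter; nearly all actives have a fitted effect of over 15% in size.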 In a few lines:
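Compounds tested at 15 concentrations on HepG2 cells stably harbouring hCAR and CYP2B6-2.2kb reporter constructs, co-treated with PK11195 (0.75 uM final), 24 h at 37 C; luminescent reporter signal quantified.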
% is set by controls: 0 for no effect and ±100 for the full control effect.

Chain of Luciferin 4-monooxygenase (Photinus pyralis) (P08659 whole entry, looked up): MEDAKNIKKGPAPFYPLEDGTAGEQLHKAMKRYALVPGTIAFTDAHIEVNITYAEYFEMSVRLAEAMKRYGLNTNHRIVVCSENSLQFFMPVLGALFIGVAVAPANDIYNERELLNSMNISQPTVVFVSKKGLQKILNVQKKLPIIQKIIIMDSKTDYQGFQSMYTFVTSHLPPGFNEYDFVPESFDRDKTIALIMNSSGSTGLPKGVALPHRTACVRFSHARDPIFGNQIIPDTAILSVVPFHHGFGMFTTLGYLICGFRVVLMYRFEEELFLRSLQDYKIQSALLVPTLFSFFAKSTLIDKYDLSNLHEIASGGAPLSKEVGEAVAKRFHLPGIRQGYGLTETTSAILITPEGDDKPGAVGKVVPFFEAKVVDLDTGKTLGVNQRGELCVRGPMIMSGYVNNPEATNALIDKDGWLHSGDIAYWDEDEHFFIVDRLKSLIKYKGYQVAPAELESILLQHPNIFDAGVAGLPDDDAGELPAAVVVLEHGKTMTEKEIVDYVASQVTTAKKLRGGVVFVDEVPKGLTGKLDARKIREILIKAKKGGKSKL
Chain of Thyrotropin receptor (Homo sapiens) (P16473 whole entry, looked up): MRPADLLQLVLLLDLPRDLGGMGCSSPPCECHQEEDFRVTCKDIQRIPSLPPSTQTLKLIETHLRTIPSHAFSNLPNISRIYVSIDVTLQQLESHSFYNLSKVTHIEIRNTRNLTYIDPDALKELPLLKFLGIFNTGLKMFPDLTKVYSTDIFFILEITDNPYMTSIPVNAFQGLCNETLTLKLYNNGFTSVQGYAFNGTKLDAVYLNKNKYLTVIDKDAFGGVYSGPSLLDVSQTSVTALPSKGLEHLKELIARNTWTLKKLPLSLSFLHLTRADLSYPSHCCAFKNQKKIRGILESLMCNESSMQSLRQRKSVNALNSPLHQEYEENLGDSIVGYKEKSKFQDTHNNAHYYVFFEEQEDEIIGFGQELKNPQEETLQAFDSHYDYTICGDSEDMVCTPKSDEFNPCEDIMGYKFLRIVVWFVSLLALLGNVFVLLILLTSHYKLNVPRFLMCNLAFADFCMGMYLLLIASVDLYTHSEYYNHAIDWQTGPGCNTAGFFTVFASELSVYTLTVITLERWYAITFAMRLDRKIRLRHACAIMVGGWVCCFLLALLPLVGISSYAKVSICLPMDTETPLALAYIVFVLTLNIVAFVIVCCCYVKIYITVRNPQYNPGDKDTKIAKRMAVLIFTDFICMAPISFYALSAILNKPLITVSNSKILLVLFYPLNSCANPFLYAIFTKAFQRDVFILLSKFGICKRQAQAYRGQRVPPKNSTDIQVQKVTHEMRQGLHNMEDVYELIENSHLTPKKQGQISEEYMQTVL
Chain of Nuclear receptor subfamily 1 group I member 3 (Homo sapiens) (Q14994 whole entry, looked up): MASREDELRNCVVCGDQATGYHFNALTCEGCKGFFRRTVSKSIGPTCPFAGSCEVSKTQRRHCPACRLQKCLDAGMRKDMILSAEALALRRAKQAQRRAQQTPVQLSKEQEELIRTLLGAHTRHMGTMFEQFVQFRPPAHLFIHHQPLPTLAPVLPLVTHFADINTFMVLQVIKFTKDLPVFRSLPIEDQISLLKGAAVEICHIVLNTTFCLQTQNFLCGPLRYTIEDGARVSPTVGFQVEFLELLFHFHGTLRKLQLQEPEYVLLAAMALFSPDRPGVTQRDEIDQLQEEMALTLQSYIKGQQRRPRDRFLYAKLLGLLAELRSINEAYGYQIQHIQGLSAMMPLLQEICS

As to `Cc1cccc(C)c1NC(=O)c1ccccc1C(=O)O`, the Potency result in assay [1], in [2], in assay [3], in assay [6], in assay [8] and in [12] was “inactive” throughout. Besides, the Potency result in [15] and in assay [18] was “inactive” throughout. The outcome in assay [4], in [5], in assay [7], in assay [9], in assay [10] and in [11] was inactive. For the same molecule, the result in assay [14], in assay [16] and in assay [17] was inactive. In addition, the activity change, positive = activation in [13] was 2.58% [at 42.5 µM].

As for `COC(=O)[C@@H]1[C@H]2C[C@H]3c4[nH]c5ccccc5c4CCN3C[C@@H]2CC[C@@H]1O`, the Potency result in assay [1], in [2], in assay [3], in assay [6], in assay [8] and in [12] was “inactive” each time. Also, the Potency entry in assay [19], in [15] and in [18] was “inactive” throughout. The call in assay [4], in assay [5], in [7], in assay [9], in assay [14] and in assay [16] was inactive. Besides, the call in [17] was inactive. The activity change, positive = activation in assay [13] was 33.5% [at 42.5 µM] (active).

`C=C(C)C1CCC(C)(O)CC1` (configuration not stated): the Potency result in [1], in assay [2], in assay [3], in assay [20], in assay [8] and in assay [12] was “inactive” in each case. In addition, the Potency entry in [15] and in [18] was “inactive” throughout. The molecule was called inactive in assay [4], in [5], in assay [9], in [10], in assay [11] and in [16]. For the same molecule, in assay [17], the molecule was called inactive.

Consider `OCCN(CCO)c1cccc(Cl)c1`, for which the Potency entry in assay [1], in assay [2], in assay [3], in assay [20], in [8] and in [15] was “inactive” in each case. Further, in [18], the Potency entry is “inactive”. In addition, the result in assay [4], in [5], in assay [9], in assay [10], in assay [11] and in assay [14] was inactive. The outcome in assay [16] and in assay [17] was inactive.

As for `C[C@@H](O)[C@H]1C(=O)N2C(C(=O)O)=C(SCCN=CN)C[C@H]12`, the Potency entry in [1], in assay [2], in assay [3], in assay [6], in assay [8] and in [12] was “inactive” each time. The Potency entry in assay [19], in [15] and in assay [18] was “inactive” each time. Besides, the call in assay [4], in assay [5], in assay [7], in assay [9], in assay [10] and in [14] was inactive. Also, in [16], the molecule was classed as inactive. The activity change, positive = activation in [13] was 5.47% [at 42.5 µM].

With `CCCC(=O)C(C)=O`, the Potency entry in [1], in assay [2], in assay [3], in [6], in [19] and in [15] was “inactive” throughout. The Potency result in assay [18] is “inactive”. In addition, the outcome in [4], in assay [5], in [7], in [9], in assay [10] and in assay [11] was inactive. Besides, the outcome in assay [14], in assay [16] and in [17] was inactive. The activity change, positive = activation in [13] is 7.37%.

As for `O=C(CCNNC(=O)c1ccncc1)NCc1ccccc1`, the Potency entry in [1], in [2], in assay [3], in [20], in assay [8] and in assay [12] was “inactive” in each case. The Potency entry in assay [15] and in assay [18] was “inactive” in each case. Moreover, the outcome in [4], in assay [5], in [9], in [10] and in [17] was inactive.
